Data on 15 compounds can be found in PubChem BioAssay (NCATS).

In assay [1] the target is Lysosomal acid glucosylceramidase (Homo sapiens) (UniProt P04062). The assay is described as follows: Glucocerebrosidase-p2 (AID 348; in the data active = potency below about 10 µM; note: potency is the fitted concentration of half-maximal effect). The conditions noted are these: purified GBA, blue fluorogenic substrate, 40 min. The gist of the method:
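Normal human glucocerebrosidase (0.2 nM) with blue fluorogenic substrate (80 uM final) in citrate/phosphate pH 5.9 with 10mM sodium taurocholate, 0.01% tween-20; 40 min RT, NaOH/glycine stop; fluorescence Ex 365/Em 440; AC50 from a titration from 0.6 nM upwards.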

Assay [2] is described as follows: AP1 Signaling Pathway (AID 357). Note: % is set by controls: 0 for no effect and ±100 for the full control effect. The conditions noted are these: ME-180 AP-1-bla reporter, EGF-induced, beta-lactamase ratio, 5 h; at 7.69 µM (top of the series) unless noted. The gist of the method:
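ME-180 cells with beta-lactamase reporter under AP-1 response element, stimulated with EC50 EGF; compounds tested in titration series, 5 h at 37 °C. CCF4 substrate added 2.5 h at room temperature; 460/530 nm emission ratio gave %activity and AC50.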

The target of assay [3] is Cytochrome P450 1A2 (Homo sapiens) (UniProt P05177). Briefly: p450-cyp1a2 (AID 410; calls by dose curve; note: potency is the fitted concentration of half-maximal effect). The conditions noted are these: recombinant CYP1A2, luciferin-ME demethylation, luminescence; series mostly up to 11.4 µM. The essentials:
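20nM CYP1A2, 100uM Luciferin-ME (=Km), 100mM KPO4; cpd 10 min RT; +NADPH regen, 60 min RT; stop/detect 20 min; luminescence. Normalized to furafylline 57 uM = full inhibition.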

Assay [4] is described as follows: NFAT Signaling Pathway (AID 444).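 Note: carbachol stimulus at about its EC50 of 1 µM final; % is set by controls: 0 for no effect and ±100 for the full control effect.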 The conditions noted are these: Jurkat NFAT-bla M1, carbachol, beta-lactamase ratio, 5 h; at 7.69 µM (top of the series) unless noted. The gist of the method:
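Jurkat cells carrying an NFAT-driven β-lactamase reporter and co-transfected muscarinic M1 receptor were treated with compound plus carbachol (1 uM final, an EC50 level) for 5 h at 37 °C. CCF4 loading followed for 1 h at RT; 460/530 nm ratio gave %activity.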

Assay [5] is described as follows: Stat Signaling Pathway (AID 446).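 Note: ME-180 cervical cancer cells given 40 pM IL-6 alongside compound; SIE-controlled beta-lactamase reporter measured as 460/530 nm FRET emission ratio; % is set by controls: 0 for no effect and ±100 for the full control effect.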 The conditions noted are these: ME-180 (cervical carcinoma) SIE beta-lactamase reporter, IL-6 stimulated, 5 h; at 7.69 µM (top of the series) unless noted. The essentials: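 FRET read-out (405 nm excitation, 460/530 nm emission) of a beta-lactamase reporter under a STAT-inducible element in ME-180 cervical carcinoma cells. Cells with compound receive 40 pM IL-6 for 5 h. Values are normalised to AC90 stimulation and AC90 JAK-inhibitor controls.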

Assay [6] concerns the target Glucocorticoid receptor (Homo sapiens) (UniProt P04150). Briefly: GR-GFP Redistribution (AID 450;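 active = compounds whose dose series gives a full or clear partial fitted curve of increased nuclear translocation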; note: potency is the fitted concentration of half-maximal effect). The conditions noted are these: U2OS GR-GFP nuclear translocation, laser cytometry, 2 h.
Assay [7] has the same target. Briefly: GR-EFC Redistribution (AID 451; calls by dose curve; note: potency is the fitted concentration of half-maximal effect). The conditions noted are these: CHO-K1 GR-EFC translocation, beta-gal luminescence, 2 h. The gist of the method:
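CHO-K1 cells stably expressing nuclear-localized β-gal enzyme acceptor and GR fused C-terminally to the enzyme donor fragment; ligand-driven nuclear translocation restores β-gal by complementation. Compounds titrated up to 46 uM final, 2 h at 37 °C; luminescence read.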

The target in assay [8] is Mitogen-activated protein kinase 10 (Mus musculus) (UniProt Q61831). The assay is described as follows: JNK3 AlphaScreen Assay (AID 530).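 Note: kinase came from lysate of stimulated human HepG2 cells; signal reports phosphorylation of biotinylated GST-cJun 1-79 at Ser73 with 10 µM ATP; % is set by controls: 0 for no effect and ±100 for the full control effect.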 The conditions noted are these: JNK3 lysate, c-Jun phosphorylation; series mostly up to 11.4 µM. The gist of the method:
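Biotinylated GST-cJun(1-79) served as substrate for JNK3 in HepG2 lysates stimulated with IL-1beta and TNF-alpha. ATP was 10 uM final, pH 7.6. Ser73 phosphorylation was quantified by AlphaScreen (680 nm excitation).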
(In general: Alpha assays give light when donor and acceptor beads are brought close together.)

The target in assay [9] is 3',5'-cyclic-AMP phosphodiesterase 4B (Homo sapiens) (UniProt Q07343). The assay is described as follows: qHTS Assay for Inhibitors of PDE-IV (AID 607; active = well fitted activation curve with a large enough effect in the main read-out, with a control signal flat, not every such curve was filed as active; note: % of control where 0% means no effect). The conditions noted are these: HEK293 ACTOne CNG channel cells, membrane potential fluorescence; series mostly up to 22.9 µM. The essentials: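 Cell-based read-out of cAMP via a modified cyclic nucleotide-gated channel and membrane potential dye (535/590 nm) in HEK293 cells expressing PDE4 endogenously. Compounds tested up to 22.9 uM final; 100 uM RO 20-1724 reference.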
(Quantitative high-throughput screening tests each substance at several concentrations.)

Values without a mark were called inactive. Inconclusive results are not listed. Calls of active or inactive are those of the source. Unless noted, calls come from the whole dose curve; as a rule, active = well fitted curve in either direction with a large enough effect (not every such curve was filed as active); inconclusive = small, poorly fitted or top-dose-only effect, or another doubt; inactive = flat fitted curve, though single readings scatter. A value given as a limit tells only on which side of the number the result lay.

Chain of Lysosomal acid glucosylceramidase (Homo sapiens) (P04062 whole entry, looked up): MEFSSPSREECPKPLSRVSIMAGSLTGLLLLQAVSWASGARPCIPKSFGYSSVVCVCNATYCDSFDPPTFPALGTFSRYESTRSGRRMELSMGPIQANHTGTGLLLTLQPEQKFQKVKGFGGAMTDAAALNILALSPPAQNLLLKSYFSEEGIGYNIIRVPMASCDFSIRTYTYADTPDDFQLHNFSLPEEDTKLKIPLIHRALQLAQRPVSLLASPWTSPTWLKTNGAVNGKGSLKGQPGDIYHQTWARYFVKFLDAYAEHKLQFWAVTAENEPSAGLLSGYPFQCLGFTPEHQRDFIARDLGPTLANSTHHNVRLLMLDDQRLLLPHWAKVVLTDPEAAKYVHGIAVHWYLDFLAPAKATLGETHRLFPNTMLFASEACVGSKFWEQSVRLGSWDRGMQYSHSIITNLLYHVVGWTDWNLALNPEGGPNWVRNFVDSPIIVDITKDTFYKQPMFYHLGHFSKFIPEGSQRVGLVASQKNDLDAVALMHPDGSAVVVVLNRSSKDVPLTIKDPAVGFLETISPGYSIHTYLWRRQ
Chain of Cytochrome P450 1A2 (Homo sapiens) (P05177 whole entry, looked up): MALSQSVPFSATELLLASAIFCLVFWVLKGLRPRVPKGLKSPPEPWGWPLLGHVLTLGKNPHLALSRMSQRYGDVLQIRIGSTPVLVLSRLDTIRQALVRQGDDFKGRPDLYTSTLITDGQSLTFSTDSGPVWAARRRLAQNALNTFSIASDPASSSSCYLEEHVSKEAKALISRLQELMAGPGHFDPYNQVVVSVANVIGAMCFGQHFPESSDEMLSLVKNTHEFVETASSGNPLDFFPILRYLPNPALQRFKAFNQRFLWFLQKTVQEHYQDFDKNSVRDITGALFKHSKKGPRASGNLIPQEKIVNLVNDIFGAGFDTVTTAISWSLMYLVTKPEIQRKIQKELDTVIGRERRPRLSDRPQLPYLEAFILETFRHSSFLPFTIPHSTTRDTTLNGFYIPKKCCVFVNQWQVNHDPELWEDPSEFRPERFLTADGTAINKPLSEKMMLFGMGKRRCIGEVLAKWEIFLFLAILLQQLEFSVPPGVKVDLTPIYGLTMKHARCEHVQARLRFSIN
Chain of 3',5'-cyclic-AMP phosphodiesterase 4B (Homo sapiens) (Q07343 whole entry, looked up): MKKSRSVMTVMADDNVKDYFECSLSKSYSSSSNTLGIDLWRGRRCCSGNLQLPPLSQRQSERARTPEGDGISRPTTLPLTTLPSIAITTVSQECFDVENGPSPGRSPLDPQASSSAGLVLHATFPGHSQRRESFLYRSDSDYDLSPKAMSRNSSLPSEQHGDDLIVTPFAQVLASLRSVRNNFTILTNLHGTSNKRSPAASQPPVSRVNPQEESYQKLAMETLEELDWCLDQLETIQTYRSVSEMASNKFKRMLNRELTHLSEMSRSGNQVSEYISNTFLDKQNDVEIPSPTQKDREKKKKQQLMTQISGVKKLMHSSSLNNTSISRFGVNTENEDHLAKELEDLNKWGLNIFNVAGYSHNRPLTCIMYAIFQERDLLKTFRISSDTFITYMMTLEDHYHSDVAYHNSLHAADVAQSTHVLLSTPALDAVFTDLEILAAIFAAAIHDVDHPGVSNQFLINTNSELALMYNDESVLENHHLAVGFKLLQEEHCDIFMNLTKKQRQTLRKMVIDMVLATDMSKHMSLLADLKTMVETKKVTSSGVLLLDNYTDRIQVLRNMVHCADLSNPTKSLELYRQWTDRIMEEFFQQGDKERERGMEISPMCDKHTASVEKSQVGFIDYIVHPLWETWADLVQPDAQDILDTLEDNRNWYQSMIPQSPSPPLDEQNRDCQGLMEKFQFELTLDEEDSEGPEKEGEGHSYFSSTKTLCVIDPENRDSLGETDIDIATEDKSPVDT
Chain of Glucocorticoid receptor (Homo sapiens) (P04150 whole entry, looked up): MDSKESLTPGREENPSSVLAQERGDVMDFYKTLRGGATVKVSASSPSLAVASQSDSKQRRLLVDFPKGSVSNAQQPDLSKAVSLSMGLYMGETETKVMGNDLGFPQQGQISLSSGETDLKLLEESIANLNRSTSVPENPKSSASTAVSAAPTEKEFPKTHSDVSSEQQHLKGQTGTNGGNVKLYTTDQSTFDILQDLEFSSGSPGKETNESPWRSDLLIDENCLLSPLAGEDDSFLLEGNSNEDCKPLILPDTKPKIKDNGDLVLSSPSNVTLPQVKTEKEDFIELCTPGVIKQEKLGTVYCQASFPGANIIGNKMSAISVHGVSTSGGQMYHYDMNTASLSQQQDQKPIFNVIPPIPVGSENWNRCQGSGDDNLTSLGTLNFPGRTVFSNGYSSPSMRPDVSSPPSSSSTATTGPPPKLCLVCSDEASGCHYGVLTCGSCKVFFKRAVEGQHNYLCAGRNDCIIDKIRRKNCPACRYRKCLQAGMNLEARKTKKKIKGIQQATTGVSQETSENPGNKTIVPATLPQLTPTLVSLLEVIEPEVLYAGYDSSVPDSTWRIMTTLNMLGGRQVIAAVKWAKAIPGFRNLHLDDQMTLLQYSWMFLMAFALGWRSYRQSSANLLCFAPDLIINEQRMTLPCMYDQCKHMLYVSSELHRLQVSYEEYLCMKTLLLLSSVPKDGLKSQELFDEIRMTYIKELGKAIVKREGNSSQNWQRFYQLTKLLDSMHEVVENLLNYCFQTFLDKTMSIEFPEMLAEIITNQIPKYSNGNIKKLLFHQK

Consider `CCN=C(N)CSS(=O)(=O)O`, for which the figures for the Potency in [1], in assay [6] and in [7] were over 11.4 µM, over 46 µM and over 9.22 µM, respectively. The activity change, negative = inhibition is 9.8% in [2] and -7.3% in [4]. Further, the Potency result in assay [3], in [8] and in assay [9] was “inactive” in each case. For the same compound, the activity, negative = inhibition in assay [5] was -20%.
As to `NC(N)=N/N=C\c1ccc(C2CCNCC2)cc1`, the Potency was over 11.4 µM in assay [1], over 46 µM in assay [6] and over 9.22 µM in [7]. For the same compound, the results for the activity change, negative = inhibition in assay [2], in assay [3] and in assay [4] were 7.39%, -12% [at 2.29 µM] and -11.8%, respectively. Moreover, the activity, negative = inhibition in assay [5] is 0.317%. Further, the Potency entry in assay [8] and in assay [9] was “inactive” throughout.
`O=C(O)CSCCc1ccccc1`: the Potency is over 11.4 µM in assay [1], over 46 µM in [6] and over 9.22 µM in [7]. Besides, the activity change, negative = inhibition in [2] is 6.88%; in [4], -11.5%. For the same compound, the Potency entry in assay [3], in [8] and in assay [9] was “inactive” throughout. In [5], the activity, negative = inhibition was 16.8%.
With `O=c1c[n+](CC[n+]2cc(=O)o[nH]2)[nH]o1`, the Potency is over 11.4 µM in assay [1], 2.51 µM (active) in assay [3], over 46 µM in assay [6] and over 9.22 µM in assay [7]. Besides, the activity change, negative = inhibition in assay [2] was 2.98%; in assay [4], 12.3%. Besides, in assay [5], the activity, negative = inhibition was 4.21%. The Potency result in assay [8] and in assay [9] was “inactive” each time.
Regarding `Nc1ncnc2c1ncn2[C@H]1O[C@@H](CO)[C@@H](O)[C@H]1N`, the Potency was over 11.4 µM in assay [1], over 46 µM in [6] and over 9.22 µM in [7]. In addition, the activity change, negative = inhibition in assay [2] is -9.35%; in assay [4] it was -3.9%. The Potency result in assay [3], in assay [8] and in [9] was “inactive” throughout. In addition, the activity, negative = inhibition in assay [5] was 5.68%.
With `CC(C)Cn1cnc2c(Sc3c([N+](=O)[O-])ncn3C)nc(N)nc21`, the Potency is over 11.4 µM in assay [1], over 46 µM in assay [6] and over 9.22 µM in assay [7]. For the same compound, the activity change, negative = inhibition was -3.59% in assay [2], 8.1% [at 2.29 µM] in assay [3] and -13.9% in [4]. Also, the activity, negative = inhibition in assay [5] was 11.4%. Moreover, the Potency result in assay [8] and in assay [9] was “inactive” in each case.
Take `N#CC1(Nc2ccc(-c3ccc(NC4(C#N)CCCC4)cc3)cc2)CCCC1`: the Potency in assay [1] is over 11.4 µM; in assay [3], 3.16 µM (active); in assay [6], over 46 µM; in assay [7], over 9.22 µM. Moreover, the figures for the activity change, negative = inhibition in [2] and in assay [4] were -7.74% and 14.8%, respectively. Besides, the activity, negative = inhibition in assay [5] was 19%. For the same compound, the Potency result in assay [8] and in [9] was “inactive” each time.
Take `C[N+]1([C@H](CO)Cc2c[nH]c3ccccc23)Cc2ccccc2C1`: the Potency is over 11.4 µM in assay [1], over 46 µM in assay [6] and over 9.22 µM in [7]. Besides, the activity change, negative = inhibition in assay [2] was -7.62%; in assay [4], -15.6%. Further, the Potency result in assay [3], in assay [8] and in [9] was “inactive” throughout. In [5], the activity, negative = inhibition is 13.4%.
As for `NC(N)=N/N=C\c1ccc(O)c(C(=O)O)c1`, the values for the Potency in assay [1], in assay [6] and in [7] were over 11.4 µM, over 46 µM and over 9.22 µM, respectively. For the same compound, the activity change, negative = inhibition in assay [2] is 12.8%; in [3], -11.9% [at 2.29 µM]; in assay [4], 14.8%. The activity, negative = inhibition in [5] was -1.78%. The Potency result in [8] and in [9] was “inactive” throughout.
On to `N#CC(CC(=O)O)=C(c1ccccc1)c1ccccc1`, for which the Potency in assay [1] was over 11.4 µM; in assay [6], over 46 µM; in assay [7], over 9.22 µM. The activity change, negative = inhibition in assay [2] is 6.62%; in assay [3], -14.5% [at 2.29 µM]; in [4] it was -1.1%. Further, the activity, negative = inhibition in assay [5] is 1.35%. In addition, the Potency result in assay [8] and in assay [9] was “inactive” in each case.
For the compound `O=C(O)[C@@H]1[C@@H](C(=O)NCc2cccnc2)[C@@H]2C=C[C@@H]1O2`, the Potency in assay [1] was over 11.4 µM; in [6] it was over 46 µM; in assay [7], over 9.22 µM. Moreover, the activity change, negative = inhibition in assay [2] was 8.06%; in assay [3], -0.4% [at 2.29 µM]; in assay [4] it was 2.31%. Besides, in assay [5], the activity, negative = inhibition is 0.333%. For the same compound, the Potency entry in assay [8] and in assay [9] was “inactive” in each case.
As to `[N-]=[N+]=NC[C@@H]1O[C@@H](n2cnc3c(N)ncnc32)[C@@H]2O[C@@H]21`, the Potency in assay [1] was over 11.4 µM; in assay [6], over 46 µM; in assay [7], over 9.22 µM. Moreover, the activity change, negative = inhibition in assay [2] was 8.89%; in assay [4] it was 10.3%. The Potency result in [3], in assay [8] and in assay [9] was “inactive” each time. The activity, negative = inhibition in assay [5] is -3.75%.
For `CSc1nc(C)cc(Nc2ccc(O)c(CN3CCOCC3)c2)n1`, the Potency is over 11.4 µM in [1], 3.98 µM (active) in assay [3], over 46 µM in [6] and over 9.22 µM in assay [7]. For the same compound, the activity change, negative = inhibition in assay [2] is -11.8%; in assay [4] it was 12.3%. For the same compound, in [5], the activity, negative = inhibition was -6.58%. Also, the Potency result in assay [8] and in assay [9] was “inactive” in each case.
Consider `NCOC(=O)Cc1ccc(Br)cc1`, for which the Potency in assay [1] was over 11.4 µM; in [3], 0.2 µM (active); in assay [6], over 46 µM; in assay [7], over 9.22 µM. Besides, the activity change, negative = inhibition in assay [2] is 2.56%; in [4], 11%. Moreover, the activity, negative = inhibition in assay [5] was 5.96%. Besides, the Potency entry in [8] and in assay [9] was “inactive” in each case.
`O=C(O)c1cc(N=Cc2ccccc2O)cc(C(=O)O)c1`: the Potency was over 11.4 µM in assay [1], over 46 µM in assay [6] and over 9.22 µM in assay [7]. In addition, the activity change, negative = inhibition was -3.29% in assay [2] and 17.2% in assay [4]. Moreover, the Potency result in assay [3], in assay [8] and in assay [9] was “inactive” each time. Moreover, the activity, negative = inhibition in [5] is -4.46%.
